PubChem BioAssay (NCATS)
Records with an inconclusive call do not appear. Where a call stands in place of a potency, no number is given. Active and inactive are the calls of the source. The call rests on the fitted dose curve; in most records, active means well fitted curve in the direction sought with a large enough effect; inconclusive means small, poorly fitted or top-dose-only effect, or another doubt; inactive means no such curve, though single readings can be large; an effect the other way counts as inactive or inconclusive.

Columns and labels:
[1] = biological target: Aldehyde dehydrogenase, mitochondrial (Homo sapiens) (UniProt P05091); test: qHTS for Inhibitors of the Aldehyde Dehydrogenase Family (ALDH2) Primary screen (AID 2061308); further: nearly all actives have a fitted effect of over 55% in size
[2] = biological target: Retinaldehyde dehydrogenase 3 (Homo sapiens) (UniProt P47895); test: qHTS for Inhibitors of the Aldehyde Dehydrogenase Family (ALDH1A3) Primary screen (AID 2061315)

Row | SMILES | Potency [1] | Potency [2]
1 | COc1ccc(CNc2ccc(S(=O)(=O)Nc3nccs3)cc2)c(O)c1 | inactive | inactive
2 | CC(=O)Nc1sc2c(c1-c1ccc3c(c1)CCO3)CCNC2 | inactive | inactive
3 | O=C1CCCC2=C1C(c1ccc(Cl)cc1)N=C(Nc1nc3ccccc3o1)N2 (centres undefined) | inactive | inactive
4 | O=S(=O)(c1ccc2c(c1)OCCO2)N1CCN(S(=O)(=O)c2cccc3cccnc23)CC1 | inactive | inactive
5 | Fc1ccc(-c2nc(CCCCSc3nnc(-c4cccc5ccccc45)o3)no2)cc1 | inactive | inactive
6 | Fc1cc(Nc2nc(-c3ccncc3)nc3ccccc23)ccc1-c1ccnc(C(F)(F)F)c1 | inactive | inactive
7 | O=C1CCCC2=C1C1(CCCC1)N=C(Nc1nc3cc4ccccc4cc3o1)N2 | inactive | inactive
8 | Cc1ccc(S(=O)(=O)Nc2cnccc2C(=O)Nc2nc(-c3ccccc3F)cs2)cc1 | inactive | inactive
9 | COC(=O)c1cccc(-c2noc(-c3ccccc3F)n2)c1 | inactive | inactive
10 | COc1cc2ncnc(N(C)Cc3cccs3)c2cc1-c1ccc2c(c1)OCO2 | inactive | inactive
11 | O=C(Nc1nnc(-c2ccncc2)s1)Nc1ccc(Cl)cc1Cl | inactive | inactive
12 | CN(C)c1cccc(-c2ccnc(N3CCC(C(N)=O)CC3)n2)c1 | inactive | inactive
13 | Oc1cccc(C2NC(=S)Nc3cccc(F)c32)c1 (centres undefined) | inactive | inactive
14 | CC1(C)CC[C@]2(C(=O)O)CC[C@]3(C)C(=CCC4[C@@]5(C)C[C@@H](O)[C@H](O)[C@@](C)(CO)C5CC[C@]43C)C2C1 (some centres undefined) | inactive | inactive
15 | CCN1CCCC1Cn1c(-c2ccccc2)nc2c(NC3CCCCC3)nc(C)nc21 (centres undefined) | inactive | inactive
16 | Cc1ccc(OCCn2c(CCNC(=O)N3CCCCC3)nc3ccccc32)cc1 | inactive | inactive
17 | CC(=O)Nc1sc2c(c1C(=O)c1ccccc1)CCN(C(C)C)C2 | inactive | inactive
18 | CC(C)(C)n1nc(Cc2cccc([N+](=O)[O-])c2)c2c(N)ncnc21 | inactive | inactive
19 | O=C(NCc1nnc(-c2cc3ccccc3[nH]2)s1)c1ccccc1 | inactive | inactive
20 | Cc1ccnc(NC(=S)Nc2cccc(C(F)(F)F)c2)c1 | inactive | inactive
21 | O=C(NCCc1nc2ccccc2n1CCOc1ccc(F)cc1)C1CCCCC1 | inactive | inactive
22 | Cc1cc(NS(=O)(=O)c2cc3c(cc2F)NC(=O)CC3)ccc1Cl | inactive | inactive

Row | SMILES | Potency [1] | Potency [2]
23 | Cc1cccc(-c2[nH]c(Cc3cccc(C(N)=O)c3)nc2-c2ccc3nccnc3c2)n1 | inactive | inactive
24 | COc1ccc(NC(=O)c2cnn3c(C)cc(C)nc23)cc1F | inactive | inactive
25 | Fc1ccc(Nc2nc(-c3ccncc3)nc3ccccc23)cc1F | inactive | inactive
26 | Cc1cccc(NC(=O)CN2CCC(c3ccccn3)CC2)c1 | inactive | inactive
27 | Cc1cccc(CNc2ncnc3ccc(-c4cccc(C)c4)cc23)c1 | inactive | inactive
28 | COc1cccc(-c2ccc3ncnc(NCc4ccc5c(c4)OCO5)c3c2)c1 | inactive | inactive
29 | Cc1ccccc1-c1nc(NCc2cccs2)c2ccccc2n1 | inactive | inactive
30 | O=C(Nc1ccc(Cl)c(Cl)c1)Nc1nnc(-c2ccncc2)s1 | inactive | inactive
31 | O=S(=O)(c1ccc2c(c1)OCCO2)N1CCCN(S(=O)(=O)c2c(F)cccc2F)CC1 | inactive | inactive
32 | COc1cccc(C(=O)NCCc2nc3ccccc3n2CCOc2ccc(C)cc2)c1 | inactive | inactive
33 | Cc1ccc(OCCn2c(CCNC(=O)c3cccc4cc[nH]c34)nc3ccccc32)cc1 | inactive | inactive
34 | COc1ccc2c(c1)Oc1ncn(CCN3CCOCC3)c(=N)c1C2c1ccc(OC)c(OC)c1 (centres undefined) | inactive | inactive
35 | c1c[nH]c(CNc2ncnc3ccc(-c4ccoc4)cc23)n1 | inactive | inactive
36 | NC(=O)C1CCN(c2nc(-c3ccc4c(c3)CCO4)cs2)CC1 | inactive | inactive
37 | CCOC(=O)c1ccc(-n2cnc3c(c2=N)C(c2cccc(OC)c2)c2c(ccc4ccccc24)O3)cc1 (centres undefined) | inactive | inactive
38 | O=C(Nc1ccc(Cl)c(Cl)c1)Nc1nnc(C2CCCCC2)s1 | inactive | inactive
39 | Cc1scc2c1C(=O)NS2(=O)=O | inactive | inactive
40 | Cc1onc(-c2ccccc2Cl)c1C(=O)N[C@@H]1C(=O)N2[C@@H]1SC(C)(C)[C@@H]2C(=O)O | inactive | inactive
41 | S=C(Nc1ccc(Cl)c(Cl)c1)Nc1nnc(-c2ccncc2)o1 | inactive | inactive
42 | O=C(O)c1ccc2c(c1)C(=O)N([C@@H](C(=O)O)C(c1ccccc1)c1ccccc1)C2=O | inactive | inactive
43 | S=P(c1ccccc1)(c1ccccc1)c1c[n+](C/C=C/c2ccccc2)c2ccccn12 | inactive | inactive
44 | O=C(/C=C/c1ccccc1)Nc1cccc(S(=O)(=O)Nc2ccccc2F)c1 | inactive | inactive

Row | SMILES | Potency [1] | Potency [2]
45 | Cn1ccc2cc(-c3ccc4ncnc(NCc5cccc(F)c5)c4c3)ccc21 | inactive | inactive
46 | N#Cc1c(-c2ccccc2C(F)(F)F)nc2ccccc2c1NCc1ccc(-c2cccnc2)cc1 | inactive | inactive
47 | CCNc1cccc(S(=O)(=O)N2CCCN(S(=O)(=O)c3ccc4c(c3)OCCO4)CC2)c1 | inactive | inactive
48 | O=C(Nc1ccc(Br)c(Br)c1)Nc1cccc(-c2ccncc2)n1 | inactive | inactive
49 | Cc1cc(C)nc(NC(=S)N2CCN(c3ccc(Cl)cc3S(C)(=O)=O)CC2)c1 | inactive | inactive
50 | COc1cc(Nc2nc(-c3ccncc3)nc3ccccc23)ccc1Cl | inactive | inactive
51 | Cc1ccc(S(=O)(=O)Nc2cc(Cl)cc(C(=O)Nc3nc(-c4ccccc4)cs3)c2)cc1 | inactive | inactive
52 | Cc1cc2c(s1)c1cnn(Cc3cccc(F)c3F)c(=O)c1n2C | inactive | inactive
53 | O=C(Nc1ccc2ccccc2c1)Nc1nnc(-c2ccccc2Cl)s1 | inactive | inactive
54 | Cc1cc(NS(=O)(=O)c2ccc(NC(=O)Cc3ccc(Cl)cc3Cl)cc2)no1 | inactive | inactive
55 | Cn1nnnc1Sc1ncnc2scc(-c3ccc(C(F)(F)F)cc3)c12 | inactive | inactive
56 | COc1cc(OC)cc(-c2csc(N3CCC(C(N)=O)CC3)n2)c1 | inactive | inactive
57 | Cn1c(=O)c2c(nc(CN3CCN(C(=O)C4CC4)CC3)n2Cc2cccc(F)c2)n(C)c1=O | inactive | inactive
58 | N#Cc1ccccc1CNc1nc2ncc(Br)cc2[nH]1 | inactive | inactive
59 | Cn1c(=O)c2c(nc(OC3CCN(C(=O)C4CC4)CC3)n2CCC(C)(C)C)n(C)c1=O | inactive | inactive
60 | Cc1cnc(-c2ccccc2C(C)C)nc1NCc1ccc(-c2nn[nH]n2)cc1 | inactive | inactive
61 | COc1cc(F)c(S(=O)(=O)N2CCN(S(=O)(=O)c3cccc(NC(C)=O)c3)CC2)c(F)c1 | inactive | inactive
62 | Cc1ccc(OCCn2c(CCNC(=O)c3ccc4cc[nH]c4c3)nc3ccccc32)cc1 | inactive | inactive
63 | Cc1ccnc(NC(=S)NCCN(C)c2cccc(C(F)(F)F)c2)c1 | inactive | inactive
64 | CC(=O)c1ccc(N2CCN(S(=O)(=O)c3ccc4c(c3)CC(=O)N4)CC2)cc1 | inactive | inactive
65 | COc1ccc(C(=O)Nc2ccc(-c3nc4ccccc4[nH]3)cc2)cc1C(F)(F)F | inactive | inactive
66 | O=C(O)CNC(=O)CNC(=O)CNC(=O)CSC(=O)c1ccccc1 | inactive | inactive

Row | SMILES | Potency [1] | Potency [2]
67 | CC(=O)Nc1sc2c(c1-c1ccc3c(c1)OCO3)CCNC2 | inactive | inactive
68 | NC(=O)c1ccccc1C[C@H](C(=O)O)N1C(=O)c2ccc(C(=O)O)cc2C1=O | inactive | inactive
69 | Cc1cccc(CNc2ncnc3ccc(-c4ccc5c(ccn5C)c4)cc23)c1 | inactive | inactive
70 | COc1ccc(CNc2nc(-c3ccccc3C(F)(F)F)nc3ccccc23)cc1 | inactive | inactive
71 | C[S+](=O)([O-])c1ccc(-c2ccc(=O)n(CC(=O)NCCc3ccccc3)n2)cc1 | inactive | inactive
72 | O=[S+]1([O-])N=C(Oc2cccnc2)c2ccccc21 | inactive | inactive
73 | N#Cc1nc(Nc2ccc(-c3ccccc3)cc2)nc(NC2CCCC2)n1 | inactive | inactive
74 | Fc1cc(-c2nc(Nc3ccc(F)c(F)c3)c3ccccc3n2)ccn1 | inactive | inactive
75 | Cc1ccc(OCCn2c(CCNC(=O)c3cccc(NC(=O)OC(C)(C)C)c3)nc3ccccc32)cc1 | inactive | inactive
76 | Fc1ccc(-c2ccc(CNc3nc(-c4ccccc4C(F)(F)F)nc4ccccc34)cc2)cc1C(F)(F)F | inactive | inactive
77 | O=S(=O)(Nc1ccc(C2CCNCC2)cc1)c1ccc(NCc2cccc(Cl)c2O)cc1 | inactive | inactive
78 | N#Cc1ccc(Nc2nn3c(=O)c4ccccc4nc3s2)cc1 | inactive | inactive
79 | O=C(Nc1ccc(-c2nc3ccccc3[nH]2)cc1)c1ccc2ncccc2c1 | inactive | inactive
80 | Cc1cc2c(s1)c1cnn(Cc3cccc(C(F)(F)F)c3)c(=O)c1n2C | inactive | inactive
81 | Cn1nnnc1Sc1ncnc2scc(-c3cccc([N+](=O)[O-])c3)c12 | inactive | inactive
82 | Cn1c2cc(Br)sc2c2cnn(Cc3c(F)cccc3F)c(=O)c21 | inactive | inactive
83 | O=C(NC1CCCc2c1cnn2-c1ccc(F)cc1F)c1ccccc1 (centres undefined) | inactive | inactive
84 | COc1ccc(C2Nc3ccccc3C(=O)N2Cc2cccc(Cl)c2)cc1COc1ccc(NC(C)=O)cc1 (centres undefined) | inactive | inactive
85 | COc1ccc(NC(=O)CSc2nnc(-c3cccc(S(=O)(=O)N4CCCC4)c3)n2-c2ccccc2)cc1 | inactive | inactive
86 | Clc1ccccc1-c1ccc2ncnc(NCc3cccnc3)c2c1 | inactive | inactive
87 | Cc1cc(NS(=O)(=O)c2ccc(NC(=O)Cc3ccc(Cl)c(C(F)(F)F)c3)cc2)no1 | inactive | inactive
